Compound activity as filed in PubChem BioAssay.
GPR151 activ – activators of human GPR151. PathHunter beta-arrestin GPR151 cells, luminescence. activation, % at 11.2 µM. 650,000 compounds, 1% hits; in the data active means activation above about 4.9%;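 further: 0% = median of compound wells and 100% = cells with positive control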
MITF primary – inhibitors of human MITF; O75030; AlphaScreen MITF homodimerization, bead proximity signal; inhibition, % at 2.6 µM; 650,000 compounds, 0.91% hits; AID 1259374; in the data active means inhibition above about 50%;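 further: 0% = vehicle wells with protein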
Target sequence (O75030 whole entry, looked up): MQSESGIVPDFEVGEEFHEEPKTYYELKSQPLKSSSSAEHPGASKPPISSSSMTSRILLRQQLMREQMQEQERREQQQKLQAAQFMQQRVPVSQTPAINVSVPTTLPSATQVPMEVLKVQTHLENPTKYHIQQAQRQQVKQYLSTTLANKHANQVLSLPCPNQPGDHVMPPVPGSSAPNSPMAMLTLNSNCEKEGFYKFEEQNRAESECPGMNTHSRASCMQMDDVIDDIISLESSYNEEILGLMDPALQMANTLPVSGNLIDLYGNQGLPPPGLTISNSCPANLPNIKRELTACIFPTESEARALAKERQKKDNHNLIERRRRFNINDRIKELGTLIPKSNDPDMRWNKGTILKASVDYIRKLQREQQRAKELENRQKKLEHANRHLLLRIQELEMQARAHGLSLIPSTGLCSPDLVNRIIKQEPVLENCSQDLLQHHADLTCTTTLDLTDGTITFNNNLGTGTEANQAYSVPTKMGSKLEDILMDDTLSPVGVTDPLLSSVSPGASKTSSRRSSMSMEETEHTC
TEAD-YAP inh – TEAD-YAP interaction inhibition; inhibition, % at 9.12 µM; AID 1259422; 640,000 compounds, 1.4% hits; HEK-TIYL cells, TEAD-Gal4/YAP UAS-luciferase luminescence; in the data active means inhibition above about 32%;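 further: 0% = median of test compound wells and 100% = reference inhibitor wells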
FBW7 act – human FBW7 E3 ligase activation, primary screen | AlphaScreen FBW7–phospho-cyclin E peptide binding, activator screen | normalized activity (activation), % at 26.1 µM | 650,000 compounds, 0.13% hits | AID 1259310; in the data active means normalized activity above about 1.9%;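 further: purified mutant Fbw7 with reduced substrate affinity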
GPR151 confirm – human GPR151 activation, confirmation screen. shares compounds with GPR151 activ. AID 1508609. 6,700 tested, under 10 active. activation, % at 11.2 µM. GPR151 PathHunter beta-arrestin cells, luminescence, 90 min; % of EA-reagent control over plate median;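 active means mean percent activation across replicates above the confirmation screen cutoff of 4.91%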
GPR119 ag – GPR119 activation, counter-screen for GPR151 activators. AID 1508611. activation, % at 11.2 µM. GPR119 PathHunter beta-arrestin cells, luminescence, 90 min; 0 = compound-well median, 100 = enzyme-acceptor control. shares compounds with GPR151 activ. 6,700 compounds, 0.3% hits;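 active means mean percent activation in the counterscreen above 29.09%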;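 further: counterscreen on off-target GPR119 to flag nonselective hits from the GPR151 activator screen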
The depositor's hits bear a star; / = not tested or not shown; ! = not active in a repeat. Rows were chosen to be rich in hits. Some 3.4% of all compounds tested hit in one or more screens of this group.

SMILES	GPR151 activ	MITF primary	TEAD-YAP inh	FBW7 act	GPR151 confirm	GPR119 ag
CC12C=CC(CO)(O1)C1C(=O)N(c3ccc([N+](=O)[O-])cc3)C(=O)C12 (stereo unspecified)	0	-3	-11	0	/	/
CC(=O)Nc1ccc(Nc2nc(Nc3ccc(N4CCOCC4)cc3)nc3c2ncn3-c2ccccc2)cc1	-2	8	-2	0	/	/
CCCOc1ccc(C2C(C(=O)OCC)=CN(Cc3ccc(OC)c(OC)c3)C=C2C(=O)OCC)cc1OC	1	-21	-20	0	/	/
O=C1C2C3c4ccccc4C([N+](=O)[O-])(c4ccccc43)C2C(=O)N1c1nccs1 (stereo unspecified)	0	10	5	0	/	/
Cc1ccc(Nc2nnc(SCC(=O)N3CCCC3)s2)cc1	5.6*	-17	2	0	0	-12
Cc1ccc(NC(=O)CSc2cn(Cc3ccc(F)cc3)c3ccccc23)cc1	7.0*	5	-2	0	-1	-4
CCCCCCCCCCCCCCCC(=O)C(F)(F)F	5.0*!	2	/	0	-1	-10
NS(=O)(=O)c1ccc(CNC(=S)Nc2ccc(Br)cc2Cl)cc1	4	7	-6	0	/	/
O=C(O)C1CSC(c2ccccc2F)N1 (stereo unspecified)	5.3*	0	-6	0	0	-9
CCOC(=O)c1ccc(NC(=O)CCSc2nc(N)c3c(C)c(C)sc3n2)cc1	6.8*	1	1	0	0	0
O=C(Cn1ccc([N+](=O)[O-])n1)NCc1cccnc1	8.9*	4	14	0	-1	-6
Cc1c(CCO)c(=O)[nH]n1C(=O)c1ccc([N+](=O)[O-])cc1	-10	8	1	0	/	/
O=Cc1cc(Cl)ccc1OCCOc1ccccc1	-1	-3	-48	0	/	/
COc1cc(NC(=O)c2c(C)cc3ccccn23)cc(OC)c1OC	7.3*	18	0	0	0	-2
COc1ccccc1Nc1nc(NCc2ccco2)c2ccccc2n1	-1	-7	4	0	/	/
COC(=O)CSc1nnc(CNC(=O)c2cccc(F)c2)n1C	5.2*	-3	-27	1	0	4
O=C(Nn1c(-c2ccc(Br)cc2)nc2ccccc2c1=O)c1cccnc1Cl	1	9	16	0	/	/
CCNC(=O)COC(=O)c1c(-c2c(F)cccc2Cl)noc1C	3	-6	8	0	/	/
NS(=O)(=O)c1ccc(NC(=O)CSc2nc3cc(Cl)ccc3s2)cc1	6.1*	2	-5	0	0	20
COc1ccc(-n2c(SCC(=O)NCc3cccs3)nnc2-c2cccnc2)cc1	0	5	2	0	/	/
CN(CC(=O)NC1CCCc2ccccc21)S(=O)(=O)c1ccc(Br)s1 (stereo unspecified)	11*	1	1	0	0	-4
COc1cc(-c2cccc3cnc(Nc4ccc(-n5cnc(C)n5)cc4)nc23)ccn1	1	28	14	0	/	/
NC(=O)c1c(NC(=O)c2ccccc2Cl)sc2c1CCCC2	0	-4	-24	0	/	/
COc1cccc(C(=O)O/N=C(\N)c2cccnc2)c1	-4	9	-41	0	/	/
CCC(=O)NNC(=O)C(C)Oc1ccc(Cl)cc1Cl (stereo unspecified)	1	11	-9	0	/	/
SMILES	GPR151 activ	MITF primary	TEAD-YAP inh	FBW7 act	GPR151 confirm	GPR119 ag
CCN(Cc1ccncc1)C(=O)CC1C(=O)NCCN1CC(C)(C)C (stereo unspecified)	0	11	-3	0	/	/
COc1cc(C#N)ccc1OCC(=O)NC(c1ccccc1)c1ccccc1	-1	-4	10	0	/	/
COc1ccccc1-n1c(SCC(=O)Nc2ccc(C)cc2)nnc1-c1ccncc1	-1	-16	4	0	/	/
NC(=O)c1ccc(-c2cc(C(=O)NCc3cccnc3)ccn2)cc1	-2	-2	5	0	/	/
COc1ccc(S(=O)(=O)Nc2ccc(C)c(C)c2)cc1[N+](=O)[O-]	4	10	1	0	/	/
c1ccc2c(c1)sc1nnc(SCc3cn4cccnc4n3)n12	5.0*	5	-9	0	-1	-12
O=C(CSc1nnc(-c2ccccc2O)o1)N1CCc2ccccc21	6.3*	6	7	0	0	1
Cc1[nH]c2ccccc2c1/C=N/Nc1ccccc1[N+](=O)[O-]	6.9*	40	-54	0	0	9
COc1ccc(C2CNCC2c2nc3ccc(-c4cn[nH]c4)cc3[nH]2)cc1 (stereo unspecified)	6.0*	-20	2	0	0	-4
